The record followed here is ChEMBL document CHEMBL3988442, “University of Dundee, Small-Polar-MMV Screening Library” (2021).

Molecules are shown by their SMILES. The campaign covered roughly 48,000 compounds. About 13,000 (27%) showed an effect of 50% or more. The list shows a part of the results.

For the test, the system named is Wolbachia pipientis. In words: Anti-Wolbachia Cell-Based Screen. Type of test: functional. Details: scale not given: in the data most compounds retested in dose-response had high values. To be noted: 5 µM.
Turning to `Cc1nc([C@@H]2C[C@@H]3CCN(C(=O)Cc4ccsc4)C[C@H]3O2)no1`, the “Percent Effect” value was -14.45%.

On to `Cc1cnc(C)c(N2CCCC(CO)(Cc3ccccc3C)C2)n1` (centres undefined), for which the “Percent Effect” value stood at -4.771%.

For `CC1CCN(CC2CCCN(C(=O)Nc3ccccn3)C2)CC1` (centres undefined), the “Percent Effect” value was -7.919%.

Take `CCN(CC1CCOC1)C(=O)c1nc(-c2ccco2)sc1C` (centres undefined): the “Percent Effect” value was 14.29%.

As to `Cc1cc(C(=O)N(C)Cc2ccn[nH]2)c(NC(=O)C(C)(C)C)s1`, the “Percent Effect” value is -4.418%.

With `COc1ccnc(N2CCN(C(=O)c3ccn(C)c(=O)c3)CC2)n1`, the “Percent Effect” value is 101.7%.

As to `CC1=N[C@@]2(CC[C@@H]3CN(S(=O)(=O)CC(C)C)C[C@@H]32)C(=O)N1C`, the “Percent Effect” value was 16.54%.

`CC(C)c1nccn1C1CCCN(C(=O)c2ccn(C)c(=O)c2)C1` (centres undefined): the “Percent Effect” value was -3.204%.

Regarding `O=C(NC[C@]12COC[C@H]1CN(Cc1nccs1)C2)c1ccccc1.O=C(O)C(F)(F)F`, the “Percent Effect” value worked out at 17.76%.

For the molecule `c1ccc(-c2nc3c(c(NCCn4ccnn4)n2)CCNCC3)nc1`, the “Percent Effect” value was -1.189%.

Regarding `Cc1cc(CN(C)C2CCCN(Cc3noc(C)n3)C2)on1` (centres undefined), the “Percent Effect” value is 4.561%.

In the case of `COc1ccccc1-c1csc(-c2cccc(C(=O)O)c2)n1`, the “Percent Effect” value is on record as 1.276%.

With `CC1CCCCN1C(=O)c1cn(-c2ccc(C(F)(F)F)cn2)nn1` (centres undefined), the “Percent Effect” value is listed as -15.67%.

For `Cc1ccc(S(=O)(=O)NCC2(O)CCOc3ccccc32)s1` (centres undefined), the “Percent Effect” value is 0.721%.

As to `Cn1ccc(C(=O)N2CCC(Cc3cccc4cccnc34)C2)n1` (centres undefined), the “Percent Effect” value amounted to -6.832%.

Consider `CCc1nnsc1C(=O)NCCn1nc2ccccn2c1=O`, for which the “Percent Effect” value stood at 6.254%.

As to `CCCC(C)CS(=O)(=O)NCc1cccnc1N(C)C` (centres undefined), the “Percent Effect” value is on record as 13.21%.

Regarding `COc1ccc(CNC(Cn2cncn2)c2ccccc2)cc1O` (centres undefined), the “Percent Effect” value is listed as -2.426%.

Consider `O=C(O)C1CCCCN1C(=O)c1cccc(C(F)(F)F)c1` (centres undefined), for which the “Percent Effect” value is recorded as 1.382%.

With `CN(C)c1ccc(C(O)CNS(=O)(=O)C2CC2)cc1` (centres undefined), the “Percent Effect” value is on record as -7.172%.

Turning to `CCc1cc(NC(CCO)c2ccc(OC)cc2)n2nccc2n1` (centres undefined), the “Percent Effect” value is listed as 6.902%.

Regarding `CCSc1ccc(NC(=O)NC(C)c2c(C)nn(C)c2C)cn1` (centres undefined), the “Percent Effect” value is listed as -34.73%.

For the molecule `CS(=O)(=O)N1Cc2cnn(CC3CC3)c2C(COCC2CC2)C1.O=C(O)C(F)(F)F` (centres undefined), the “Percent Effect” value turned out to be -10.17%.

Regarding `CN(C)CCNc1cc(-c2ncccn2)c2cc[nH]c2n1`, the “Percent Effect” value worked out at -0.2256%.

Consider `CC(Cn1cccn1)NC(=O)NCCN1CCCCCC1=O` (centres undefined), for which the “Percent Effect” value was -10.88%.

For `CCC(C)N(Cc1sccc1C)C(=O)c1cnc[nH]1` (centres undefined), the “Percent Effect” value was 112.1%.

In the case of `O=C(CN1CCCC1Cn1cncn1)NCCOc1cccc(F)c1` (centres undefined), the “Percent Effect” value is recorded as 0.2795%.

On to `CSc1nc(N)cc(N2C[C@@H]3CC[C@H](C2)N(CC2CC2)C3=O)n1`, for which the “Percent Effect” value is 1.257%.

Turning to `Cn1cccc1C(=O)N1CCCC1c1ccc(CN2CCOCC2)cn1` (centres undefined), the “Percent Effect” value was 73.28%.

Regarding `O=S(=O)(c1ccc(Cl)cc1)N1CCN(CCCn2ccnc2)CC1`, the “Percent Effect” value is on record as -9.759%.

For the molecule `CO[C@@H]1CC[C@@H](NS(=O)(=O)c2cn(C)nc2C)[C@H]1O`, the “Percent Effect” value was found to be 86.74%.

For `Cc1cncc(C(=O)N2CCc3ncc(Cn4cccn4)n3CC2)c1`, the “Percent Effect” value is recorded as 88.89%.

As for `CN(Cc1cccnc1)[C@@H]1CN(C(=O)NC2CC2)[C@@H]2CCCO[C@H]12.O=C(O)C(F)(F)F.O=C(O)C(F)(F)F`, the “Percent Effect” value worked out at 101%.

Take `Br.Cn1cc(CN2CCC(c3cc(COc4cccc(Cl)c4)[nH]n3)C2)cn1` (centres undefined): the “Percent Effect” value amounted to 108.1%.

On to `Cc1noc(C)c1CN1CCO[C@H]2CN(Cc3cccc(F)c3)C[C@H]21.O=C(O)C(F)(F)F.O=C(O)C(F)(F)F`, for which the “Percent Effect” value was found to be 84.77%.

In the case of `O=C(c1cccs1)N1CCCC(c2cc(C(F)F)n3ncnc3n2)C1` (centres undefined), the “Percent Effect” value is on record as 74.84%.

Take `Cc1ccc(S(=O)(=O)N2CCC(O)(CN(C)C)C2)cc1` (centres undefined): the “Percent Effect” value stood at 128.7%.

For `CC1CN(CCC(=O)NCCc2cccnc2)Cc2ccccc2O1` (centres undefined), the “Percent Effect” value is on record as 11.18%.

For the molecule `N#CCSCC(=O)NCC1CCCCC1`, the “Percent Effect” value was determined as 102.7%.

With `CC(=O)NC(C)(C)C(=O)Nc1ncc(Cc2ccc(C)c(F)c2)s1`, the “Percent Effect” value was 7.127%.

On to `c1ccc2oc(CCCN3CCCC(Cn4cncn4)C3)nc2c1` (centres undefined), for which the “Percent Effect” value came to 99.07%.

In the case of `COc1ccccc1Oc1ncccc1CNC(=O)C1COC(=O)N1` (centres undefined), the “Percent Effect” value amounted to 98.82%.

In the case of `Cc1ccsc1C(=O)NC(C)c1ccc2c(c1)CCC(=O)N2` (centres undefined), the “Percent Effect” value was -2.921%.

With `O=C(NCCOc1ncc(Cl)cc1Cl)NCc1ccncc1`, the “Percent Effect” value was -21.42%.

Take `CCOCCN1CCN(Cc2coc(-c3cccc(F)c3)n2)CC1`: the “Percent Effect” value is listed as 74.94%.

Take `Cc1ccc(CC(NC(=O)CN(C)C2CC2)c2ccccn2)cc1` (centres undefined): the “Percent Effect” value is reported as -26.42%.

`CC(c1cccc(-c2nccn2CCc2ccccn2)c1)N(C)C` (centres undefined): the “Percent Effect” value is 15.78%.

`COc1ccc2[nH]cc(C(=O)N3CC[C@H](CO)[C@@H](O)C3)c(=O)c2c1`: the “Percent Effect” value was found to be 6.79%.

Regarding `CC(C)c1nnc2n1CCN(C(=O)c1ccc(OCC3CC3)nc1)C2`, the “Percent Effect” value is listed as -21%.

As to `CC(C)(C)c1nnc(CN2CCCC(Cn3cncn3)C2)o1` (centres undefined), the “Percent Effect” value was 3.207%.

`COc1ccccc1-c1ncc(CN2C[C@H](O)[C@@H](N3CCCC3)C2)s1`: the “Percent Effect” value is 6.619%.

With `CCc1nc(CN2CCOC(CN(C)c3cccnn3)C2)cs1` (centres undefined), the “Percent Effect” value is -6.381%.

Turning to `O=C(CC1COCCN1)NCCc1noc(-c2ccccc2)n1` (centres undefined), the “Percent Effect” value is -6.645%.

For `CN(C)C[C@@H]1CN(C(=O)c2cc(S(N)(=O)=O)ccc2F)C[C@@H]1CO`, the “Percent Effect” value is on record as 8.109%.

In the case of `COc1ccc(C(=O)N2C[C@@H](C)[C@@](C)(O)C2)cc1N1CCOCC1`, the “Percent Effect” value was -1.788%.

On to `CN1CC(Oc2ccccc2)=NC(SCC(=O)Nc2ccc(Cl)cc2)=N1`, for which the “Percent Effect” value is 11.53%.

With `COCC(=O)N1CCCn2c(CN3CCCCC3)nnc2C1.O=C(O)C(F)(F)F`, the “Percent Effect” value is -12.43%.

`CC(C)c1noc(CCC(=O)NCC(c2ccco2)N2CCCC2)n1` (centres undefined): the “Percent Effect” value is -11.99%.

Take `N#Cc1ccccc1OCCN1CCC(N2CCNC2=O)CC1`: the “Percent Effect” value was found to be -2.122%.

`CN(Cc1cccnc1)C[C@H]1OC[C@@H]2CCN(C(=O)C3CC3)C[C@@H]21.O=C(O)C(F)(F)F.O=C(O)C(F)(F)F`: the “Percent Effect” value was -29.83%.

As for `COc1ccc(CC(=O)N2CCCC2Cn2cc(C)cn2)cc1OC` (centres undefined), the “Percent Effect” value came out at 112.4%.

In the case of `CCc1nc(C(=O)N2CCN(CCc3ccc(OC)cc3)CC2)c[nH]1`, the “Percent Effect” value is -9.12%.

As to `O=C(Cc1ccccn1)N1CCN(C(=O)c2cccc3[nH]ncc23)CC1`, the “Percent Effect” value is given as 0.8571%.

As to `COc1ccc(F)c(CNC2CCCc3nc(N(C)C)ncc32)c1` (centres undefined), the “Percent Effect” value is listed as 96.62%.
